The AC50 is the concentration giving half of the maximal activity seen.

The values that follow come from PubChem BioAssay (EPA / NIEHS).

Active and inactive are the calls of the source. Rule for the calls: active = hit-call score of the fitted dose curve at least 0.9, where 1 is the maximum; inactive = score below 0.9.

rat CYP2A1, Cyp2a1 (gene 24894), sequence (P11711 whole entry, looked up): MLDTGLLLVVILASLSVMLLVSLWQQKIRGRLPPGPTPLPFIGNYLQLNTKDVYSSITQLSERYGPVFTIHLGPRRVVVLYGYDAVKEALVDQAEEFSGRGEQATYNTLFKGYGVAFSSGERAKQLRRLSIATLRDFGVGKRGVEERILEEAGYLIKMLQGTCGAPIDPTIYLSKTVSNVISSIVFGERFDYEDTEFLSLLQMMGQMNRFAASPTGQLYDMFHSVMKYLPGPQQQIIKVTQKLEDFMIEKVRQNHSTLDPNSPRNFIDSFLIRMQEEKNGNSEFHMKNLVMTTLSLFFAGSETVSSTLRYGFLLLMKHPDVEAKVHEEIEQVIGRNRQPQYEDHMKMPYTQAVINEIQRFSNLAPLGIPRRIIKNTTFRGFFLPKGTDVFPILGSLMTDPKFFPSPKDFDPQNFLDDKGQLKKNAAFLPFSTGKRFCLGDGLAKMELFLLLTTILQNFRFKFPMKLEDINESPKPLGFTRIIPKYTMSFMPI

In the assay the target is rat CYP2A1, Cyp2a1 (gene 24894) (UniProt P11711). Briefly: NVS_ADME_rCYP2A1: NovaScreen (NVS) CYP450-related Enzyme Activity (ADME) Assay for rat CYP2A1 (AID 2283114). On the procedure:
NVS_ADME_rCYP2A1 is a biochemical, single-readout assay that uses extracted gene-proteins in a cell-free assay. Measurements were taken 0.75 hour after chemical dosing in a 96-well plate.NVS_ADME_rCYP2A1 is one of one assay component(s) measured or calculated from the NVS_ADME_rCYP2A1 assay. It is designed to make measurements of enzyme activity, a form of enzyme reporter, as detected with fluorescence intensity signals by Fluorescence technology.Data from the assay component NVS_ADME_rCYP2A1 was analyzed into 1 assay endpoint. This assay endpoint, NVS_ADME_rCYP2A1, was analyzed in the positive analysis fitting direction relative to Acetonitrile as the negative control and baseline of activity. Using a type of enzyme reporter, loss-of-signal activity can be used to understand changes in the enzymatic activity as they relate to the gene Cyp2a1. Furthermore, this assay endpoint can be referred to as a primary readout, because this assay has produced multiple assay endpoints where this one serves a enzymatic activity function. To generalize the intended target to other relatable targets, this assay endpoint is annotated to the cyp intended target family, where the subfamily is xenobiotic metabolism.
Binding assays used specific radioligands (tritiated, iodinated) with non-radioactive competitive displacement ligands in agonist or antagonist protocols (as indicated) and various reference compounds and inhibitors to titrate specific binding to receptors and transporters. Most enzyme assays (CYPs, kinases, phosphatases, proteases, HDACs) used recombinant protein and specific substrates (fluorescence mostly, some colorimetric and radioactive) and inhibitors, followed by a biochemical separation of substrate and product. All assays for the biochemical HTS were initially run in duplicate at a single concentration (10 uM for CYP450 assays and 25 uM for all others). Assay-chemical combinations meeting a pre-defined threshold (e.g., 30% inhibition and other criteria defined below) were then run in singleton concentration-response format with maximum concentration of 20 uM for CYPs and 50 uM for all others. Each assay was run with positive and negative controls, and concurrent controls on every plate. The follow-up (secondary) screen tested active chemical-pairs in concentration series, as well as a few additional assays not tested in the primary screen, some selected negative inactives, and several cases re-run in the concentration series for confirmatory purposes.
For `FC(F)C(F)(F)OCC(Cn1cncn1)c1ccc(Cl)cc1Cl` (stereo not drawn), the AC50 was 1850 nM (active).

For the compound `CCCOCC(=Nc1ccc(Cl)cc1C(F)(F)F)n1ccnc1`, the AC50 is 955 nM (active).

Regarding `CCOP(=S)(OCC)Oc1ccc2c(C)c(Cl)c(=O)oc2c1`, the outcome was inactive.

Regarding `CC(C1CC1)C(O)(Cn1cncn1)c1ccc(Cl)cc1` (stereo not drawn), the AC50 is 4580 nM (active).

For the compound `C[Si](Cn1cncn1)(c1ccc(F)cc1)c1ccc(F)cc1`, the AC50 was 1390 nM (active).

With `CSC1=N[C@@](C)(c2ccccc2)C(=O)N1Nc1ccccc1`, the concentration at half-maximal activity (AC50) is 7680 nM (active).

Turning to `CCC(=O)Nc1ccc(Cl)c(Cl)c1`, the AC50 was 2200 nM (active).

Regarding `CCOP(=S)(OCC)Oc1ccc([N+](=O)[O-])cc1`, the AC50 was 5890 nM (active).

For the compound `CCOC(=O)CC(SP(=O)(OC)OC)C(=O)OCC` (stereo not drawn), the result was inactive.

`C=C(C)[C@H]1Cc2c(ccc3c2O[C@@H]2COc4cc(OC)c(OC)cc4[C@@H]2C3=O)O1`: the call was inactive.

In the case of `CN(C)C(=O)Nc1cccc(C(F)(F)F)c1`, the AC50 was 4330 nM (active).

`CC1(C(=O)Nc2ccc(O)c(Cl)c2Cl)CCCCC1`: the AC50 was 1800 nM (active).

Regarding `C#CC(C)(C)NC(=O)c1cc(Cl)cc(Cl)c1`, the AC50 is 1430 nM (active).
